Results published in paper PMC5540273 (PLoS ONE, 2017).
Several values for one entry are separate records, joined by “and”; a condition that tells them apart may be missing. Equal values may be shown once. Read-outs that look alike come from different tables or passages of the source.

Tests used:
[1] = tested on: MARK3; settings: concentration: 1 μM, replicates: in singlicate; n = 1
[2] = tested on: MARK4; settings: concentration: 1 μM, replicates: in singlicate, n = 1
[3] = tested on: MAST1; settings: concentration: 1 μM, replicates: in singlicate, n = 1
[4] = tested on: T1, MEK1; settings: concentration: 1 μM, replicates: in singlicate, n = 1
T1 construct: gene MAP2K1

[5] = tested on: T2, MEK2; settings: concentration: 1 μM, replicates: in singlicate, n = 1
T2 construct: gene MAP2K2

[6] = tested on: T3, MEK3; settings: concentration: 1 μM, replicates: in singlicate, n = 1
T3 construct: gene MAP2K3

[7] = tested on: T4, MEK4; settings: concentration: 1 μM, replicates: in singlicate, n = 1
T4 construct: gene MAP2K4

[8] = tested on: T5, MEK5; settings: concentration: 1 μM, replicates: in singlicate, n = 1
T5 construct: gene MAP2K5

[9] = tested on: T6, MEK6; settings: concentration: 1 μM, replicates: in singlicate; n = 1
T6 construct: gene MAP2K6

[10] = tested on: MELK; settings: concentration: 1 μM, replicates: in singlicate, n = 1
[11] = tested on: MERTK; settings: concentration: 1 μM, replicates: in singlicate; n = 1
[12] = tested on: MET; settings: concentration: 1 μM, replicates: in singlicate; n = 1
[13] = tested on: T7, MINK; settings: concentration: 1 μM, replicates: in singlicate, n = 1
T7 construct: gene MINK1

[14] = tested on: MKK7; settings: concentration: 1 μM, replicates: in singlicate, n = 1
[15] = tested on: MKNK1; settings: concentration: 1 μM, replicates: in singlicate; n = 1
[16] = tested on: MKNK2; settings: concentration: 1 μM, replicates: in singlicate, n = 1
[17] = tested on: T8, MLCK; settings: concentration: 1 μM, replicates: in singlicate; n = 1
T8 construct: gene MYLK3

[18] = tested on: T9, MLK1; settings: concentration: 1 μM, replicates: in singlicate; n = 1
T9 construct: gene MAP3K9

[19] = tested on: MLK2; settings: concentration: 1 μM, replicates: in singlicate, n = 1
[20] = tested on: MLK3; settings: concentration: 1 μM, replicates: in singlicate, n = 1
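Further: KINOMEscan kinase panel screen.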

## Cl.Cn1ccc(-c2cccc(Nc3ccnc4cc(-c5nccs5)ccc34)c2)n1 [GW525701]
[1]
  %Inh: 0%
[2]
  %Inh: 0%
[3]
  %Inh: 12%
[4]
  %Inh: 0%
[5]
  %Inh: 0%
[6]
  %Inh: 0%
[7]
  %Inh: 8%
[8]
  %Inh: 86%
[9]
  %Inh: 0%
[10]
  %Inh: 0%
[11]
  %Inh: 23%
[12]
  %Inh: 0%
[13]
  %Inh: 54%
[14]
  %Inh: 0%
[15]
  %Inh: 7%
[16]
  %Inh: 1%
[17]
  %Inh: 14%
[18]
  %Inh: 0%
[19]
  %Inh: 0%
[20]
  %Inh: 0%

## CCCc1ccc(S(=O)(=O)NC2CCN(c3ccnc(Nc4ccc(OC)cc4)n3)C2)cc1 (centres unmarked) [GSK1379737]
[1]
  %Inh: 0%
[2]
  %Inh: 0%
[3]
  %Inh: 43%
[4]
  %Inh: 0%
[5]
  %Inh: 0%
[6]
  %Inh: 0%
[7]
  %Inh: 12%
[8]
  %Inh: 0%
[9]
  %Inh: 0%
[10]
  %Inh: 0%
[11]
  %Inh: 16%
[12]
  %Inh: 0%
[13]
  %Inh: 0%
[14]
  %Inh: 0%
[15]
  %Inh: 0%
[16]
  %Inh: 6%
[17]
  %Inh: 11%
[18]
  %Inh: 0%
[19]
  %Inh: 0%
[20]
  %Inh: 4%

## COc1ccc(NC(=O)c2ccc(-c3cc(-c4nnc(C)o4)ccc3C)cc2)cc1 [GW595885]
[1]
  %Inh: 0%
[2]
  %Inh: 0%
[3]
  %Inh: 5%
[4]
  %Inh: 0%
[5]
  %Inh: 0%
[6]
  %Inh: 0%
[7]
  %Inh: 9%
[8]
  %Inh: 0%
[9]
  %Inh: 0%
[10]
  %Inh: 0%
[11]
  %Inh: 21%
[12]
  %Inh: 0%
[13]
  %Inh: 0%
[14]
  %Inh: 34%
[15]
  %Inh: 2%
[16]
  %Inh: 12%
[17]
  %Inh: 0%
[18]
  %Inh: 0%
[19]
  %Inh: 0%
[20]
  %Inh: 11%

## COc1ccc(-c2nc3n(c2-c2ccncc2)CCC3)cc1 [SKF-104493]
[1]
  %Inh: 0%
[2]; 1 µM
  %Inh: 17% and 0%
[3]; 1 µM
  %Inh: 49% and 11%
[4]; 1 µM
  %Inh: 0% and 12%
[5]; 1 µM
  %Inh: 29% and 5%
[6]; 1 µM
  %Inh: 1% and 0%
[7]; 1 µM
  %Inh: 67% and 12%
[8]; 1 µM
  %Inh: 24% and 0%
[9]
  %Inh: 0%
[10]; 1 µM
  %Inh: 0% and 15%
[11]
  %Inh: 0%
[12]
  %Inh: 0%
[13]; 1 µM
  %Inh: 5% and 19%
[14]; 1 µM
  %Inh: 14% and 19%
[15]
  %Inh: 0%
[16]; 1 µM
  %Inh: 19% and 0%
[17]
  %Inh: 0%
[18]
  %Inh: 0%
[19]; 1 µM
  %Inh: 0% and 4%
[20]; 1 µM
  %Inh: 9% and 24%

## CC(C)(C)OC(=O)NC1CCCN(c2cc(-c3ccc4c(N)n[nH]c4c3)nc(N)n2)C1 (centres unmarked) [GSK2286096]
[1]
  %Inh: 0%
[2]
  %Inh: 0%
[3]
  %Inh: 0%
[4]
  %Inh: 100%
[5]
  %Inh: 0%
[6]
  %Inh: 0%
[7]
  %Inh: 7%
[8]
  %Inh: 30%
[9]
  %Inh: 0%
[10]
  %Inh: 0%
[11]
  %Inh: 18%
[12]
  %Inh: 0%
[13]
  %Inh: 11%
[14]
  %Inh: 0%
[15]
  %Inh: 12%
[16]
  %Inh: 10%
[17]
  %Inh: 0%
[18]
  %Inh: 0%
[19]
  %Inh: 0%
[20]
  %Inh: 0%

## CNc1nccc(-c2c(-c3ccc(F)cc3)ncn2C2CCN(C)CC2)n1 [SB-222903]
[1]
  %Inh: 18%
[2]
  %Inh: 16%
[3]
  %Inh: 10%
[4]
  %Inh: 8%
[5]
  %Inh: 26%
[6]
  %Inh: 1%
[7]
  %Inh: 0%
[8]
  %Inh: 37%
[9]
  %Inh: 0%
[10]
  %Inh: 0%
[11]
  %Inh: 0%
[12]
  %Inh: 6%
[13]
  %Inh: 43%
[14]
  %Inh: 0%
[15]
  %Inh: 0%
[16]
  %Inh: 0%
[17]
  %Inh: 0%
[18]
  %Inh: 0%
[19]
  %Inh: 31%
[20]
  %Inh: 0%

## COc1ccc(Nc2nccc(N3CCC(NC(=O)c4cccc(NC(C)=O)c4)C3)n2)cc1 (centres unmarked) [GSK1379732]
[1]
  %Inh: 3%
[2]
  %Inh: 0%
[3]
  %Inh: 42%
[4]
  %Inh: 0%
[5]
  %Inh: 0%
[6]
  %Inh: 0%
[7]
  %Inh: 18%
[8]
  %Inh: 19%
[9]
  %Inh: 0%
[10]
  %Inh: 0%
[11]
  %Inh: 24%
[12]
  %Inh: 0%
[13]
  %Inh: 17%
[14]
  %Inh: 0%
[15]
  %Inh: 0%
[16]
  %Inh: 12%
[17]
  %Inh: 31%
[18]
  %Inh: 0%
[19]
  %Inh: 0%
[20]
  %Inh: 12%

## COC(=O)c1cccc(NC(=O)NCCNc2ccnc(Nc3ccc(F)cc3)n2)c1 [GSK1379883]
[1]
  %Inh: 0%
[2]
  %Inh: 2%
[3]
  %Inh: 0%
[4]
  %Inh: 1%
[5]
  %Inh: 0%
[6]
  %Inh: 0%
[7]
  %Inh: 13%
[8]
  %Inh: 9%
[9]
  %Inh: 0%
[10]
  %Inh: 17%
[11]
  %Inh: 18%
[12]
  %Inh: 0%
[13]
  %Inh: 0%
[14]
  %Inh: 0%
[15]
  %Inh: 7%
[16]
  %Inh: 5%
[17]
  %Inh: 0%
[18]
  %Inh: 0%
[19]
  %Inh: 8%
[20]
  %Inh: 6%

## Cn1ccc2ncnc(Nc3ccc(Oc4cccc(Cl)c4)c(Cl)c3)c21
[1]
  %Inh: 0%
[2]
  %Inh: 9%
[3]
  %Inh: 0%
[4]
  %Inh: 29%
[5]
  %Inh: 31%
[6]
  %Inh: 1%
[7]
  %Inh: 17%
[8]
  %Inh: 99.6%
[9]
  %Inh: 27%
[10]
  %Inh: 0%
[11]
  %Inh: 13%
[12]
  %Inh: 2%
[13]
  %Inh: 7%
[14]
  %Inh: 0%
[15]
  %Inh: 16%
[16]
  %Inh: 0%
[17]
  %Inh: 0%
[18]
  %Inh: 7%
[19]
  %Inh: 15%
[20]
  %Inh: 0%

## Nc1nc(-c2ccc3c(N)n[nH]c3c2)cc(N2CCC[C@@H](C(=O)Nc3ccccc3)C2)n1.O=C(O)C(F)(F)F.O=C(O)C(F)(F)F [GSK2288359]
[1]
  %Inh: 0%
[2]
  %Inh: 0%
[3]
  %Inh: 0%
[4]
  %Inh: 0%
[5]
  %Inh: 8%
[6]
  %Inh: 3%
[7]
  %Inh: 0%
[8]
  %Inh: 50%
[9]
  %Inh: 8%
[10]
  %Inh: 13%
[11]
  %Inh: 0%
[12]
  %Inh: 0%
[13]
  %Inh: 0%
[14]
  %Inh: 0%
[15]
  %Inh: 11%
[16]
  %Inh: 1%
[17]
  %Inh: 0%
[18]
  %Inh: 0%
[19]
  %Inh: 0%
[20]
  %Inh: 0%
